In PubChem BioAssay AID1240 (Sanford-Burnham Center for Chemical Genomics, 2008):
Out of some 50,000 compounds screened, about 800 (1.6%) showed an effect of 50% or more. What follows is part of a selection rich in strong results, with near analogues and random picks from the rest.

These molecules were tested against Bcl-2-like protein 10 (Homo sapiens) (UniProt Q9HD36) (assay: Phenotype converters, Bcl-B/TR3 peptide binding displacement, primary biochemical FP (AID 1240;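 further: 0% = Bcl-B with tracer peptide and DMSO and 100% = tracer peptide lacking Bcl-B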)). Conditions: GST-Bcl-B / FITC-TR3 peptide fluorescence polarization; stronger effect = higher value; compound at 3.75 mg/L.
Bcl-2-like protein 10 (Homo sapiens), sequence (Q9HD36 whole entry, looked up): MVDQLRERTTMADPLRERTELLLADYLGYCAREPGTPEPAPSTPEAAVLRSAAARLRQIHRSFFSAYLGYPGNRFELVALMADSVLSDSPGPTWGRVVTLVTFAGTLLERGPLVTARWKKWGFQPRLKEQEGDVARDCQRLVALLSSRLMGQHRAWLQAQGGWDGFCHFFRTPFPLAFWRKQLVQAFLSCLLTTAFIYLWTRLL

| Compound | displacement |
| --- | --- |
| COc1ccc2c(c1)OCC/C2=N\OC(=O)c1ccccc1OC | -7.8% |
| c1ccc(-n2ncnc2-c2ccc3c(c2)OCO3)cc1 | 4.4% |
| Cc1ccc(C(=O)O)cc1N1C(=O)c2ccc(C(=O)O)cc2C1=O | 6.5% |
| Cc1no[n+]([O-])c1COc1ccc(/C=C2\NC(=S)NC2=O)cc1 | -73.2% |
| CCC1=NN2C(=N)/C(=C/c3ccc(-c4cccc([N+](=O)[O-])c4)o3)C(=O)N=C2S1 | 124% |
| N#Cc1c(-c2ccc(F)cc2)c(C#N)c2nc3ccccc3n2c1N | -8% |
| COc1ccc(C2=N/C(=C/c3ccccc3F)C(=O)N2c2ccccc2)cc1 | 125% |
| CCOC(=O)c1c(NC(=O)c2ccc(C(=O)c3ccccc3)cc2)sc2c1CCC2 | 10.7% |
| Cn1c(CNc2ccccc2)nc2ccccc21 | -1.3% |
| Cc1ccc(N2C(=O)NC(=O)/C(=C\c3ccc(N4CCCCC4)o3)C2=O)cc1 | -139% |
| O=C(NCC1CCCO1)c1ccc(S(=O)(=O)N2CCCCC2)cc1 (configuration not stated) | -4.5% |
| Cc1c(NC(=O)/C=C/c2cn(-c3ccccc3)nc2-c2ccc(F)cc2)c(=O)n(-c2ccccc2)n1C | 12.2% |
| Cc1cc(C)c(S(=O)(=O)NCC2CCCO2)c(C)c1 (configuration not stated) | -8% |
| CC1(C)OC(=O)C(=Cc2ccc(-c3ccc(Cl)cc3Cl)o2)C(=O)O1 | 34.4% |
| COc1ccc(/C=C2/SC(=Nc3ccc(O)cc3)NC2=O)cc1 | -15.9% |
| CC(C)CN1C(=O)/C(=C/c2cccc3ccccc23)SC1=S | 8.3% |
| O=C(Nc1nc(-c2ccc([N+](=O)[O-])cc2)cs1)c1ccc(Cl)cc1 | 8.7% |
| Cc1ccc(-c2cc3nc4c(c(=O)n3[nH]2)SCC4)cc1 | -4.6% |
| COc1ccccc1OCCOc1ccc(/C=C2/SC(=S)N(C)C2=O)cc1 | 3.9% |
| CCN(CC)c1ccc(C=C(C#N)C#N)c(OC)c1 | 91.5% |
| O=C(N/N=C/c1ccccc1)c1cc(Br)ccc1O | 7.4% |
| Cc1cc(Cl)ccc1NS(=O)(=O)c1cccc([N+](=O)[O-])c1 | -1.2% |

| Compound | displacement |
| --- | --- |
| COc1cc(OC)c(OC)cc1/C=N/NC(=O)CSc1nc2ccccc2[nH]1 | 0.1% |
| CSc1nc(-c2ccccc2)nc2[nH]ccc(=O)c12 | 110% |
| COc1ccc(C(=O)N2CCCc3ccccc32)cc1OC | -3.3% |
| Cc1cc([N+](=O)[O-])nn1C(=O)c1nn(C)cc1Br | 0.4% |
| CCc1ccccc1N1C(=O)CC(Sc2nc(C)cc(C)n2)C1=O (configuration not stated) | 10.8% |
| CS(=O)(=O)N(CC(=O)NCc1ccncc1)c1ccc(Oc2ccccc2)cc1 | 10.2% |
| N#C/C(=C\c1cn(CC(=O)Nc2ccccc2)c2ccccc12)C(=O)Nc1ccccc1Cl | 126% |
| COc1cccc(C(=O)Nc2ccc(I)cc2Cl)c1 | 8.2% |
| O=C(COc1ccccc1[N+](=O)[O-])Nc1cc(-c2nc3ccccc3o2)ccc1Cl | 91.6% |
| COc1ccc(OC)c(N=Cc2c(O)n(-c3ccccc3C)c(=O)[nH]c2=O)c1 | 7.3% |
| Cc1ccc(-c2[nH]n3c(=O)c4c(nc3c2C)CCS4)cc1 | -0.6% |
| O=C(/C=C/c1cccc(C(F)(F)F)c1)Nc1ccccc1[N+](=O)[O-] | 7% |
| O=C(O)c1cccc2c1NC(c1ccc(Cl)cc1)C1CC=CC21 (configuration not stated) | 148% |
| O=C(Nc1ccc2c(c1O)C(=O)c1ccccc1C2=O)c1ccccc1 | 12.7% |
| CCOC(=O)C(=CNCCC(=O)O)C(=O)OCC | 14.6% |
| COc1ccccc1-n1c(O)c(C=Nc2ccccc2Cl)c(=O)[nH]c1=O | 1.2% |
| COC(=O)C1=C(C)N(c2cccc(C)c2)C(=O)/C1=C\c1ccc(C(=O)O)cc1 | 6.9% |
| O=C1/C(=C/c2ccc(Cl)cc2Cl)SC(=S)N1C1CCS(=O)(=O)C1 (configuration not stated) | 7.1% |
| COc1ccc(-n2nc3cc(C)c(NC(=O)c4cc5ccccc5o4)cc3n2)cc1 | 2.4% |
| O=C1NC(=O)N(c2ccc(Cl)cc2)C(=O)/C1=C\c1ccc(N2CCCC2)cc1 | 71.4% |
| N#Cc1c(/N=C\c2ccc(N3CCOCC3)c([N+](=O)[O-])c2)sc2c1CCCC2 | 81.3% |
| O=C(O)CCC(=O)N1N=C(c2cccs2)CC1c1ccccc1Cl (configuration not stated) | -8.4% |

| Compound | displacement |
| --- | --- |
| CCCC(=O)Nc1ccc2c(c1)Cc1ccccc1-2 | -1.1% |
| Cc1cccc(N/C=C/C(=O)c2ccc(Cl)cc2)c1 | -2.2% |
| Cc1cccc(-n2c(CCN3C(=O)c4ccccc4C3=O)nc3ccccc3c2=O)n1 | -0.9% |
| COc1ccc(-n2c(=O)c3c4c(sc3n3c(SCC(N)=O)nnc23)CCCC4)cc1 | 0.7% |
| COc1cc(C=C2C(=O)c3ccccc3C2=O)ccc1OCc1ccc(F)cc1 | 88.7% |
| COc1ccc(/C=C2/C=C(c3ccccc3)OC2=O)cc1 | -15.2% |
| COc1ccc(NC(=O)CCN2C(=O)/C(=C/c3cccs3)SC2=S)cc1 | 82.8% |
| CC(C)(CNC(=O)c1cccnc1)CNC(=O)c1cccnc1 | 7.9% |
| O=c1/c(=C/c2cccc(Br)c2)sc2nc3ccccc3n12 | 14.5% |
| O=C(Nc1ccc2nn(-c3ccc(Cl)cc3)nc2c1)c1ccccc1I | 7.4% |
| CCOc1cc(/C=C2\C=C(c3ccc(C)cc3)OC2=O)ccc1OC(C)=O | 111% |
| CCCc1[nH]n(-c2nc3ccccc3s2)c(=O)c1C=NCCc1ccccc1 | -1% |
| Cc1onc(-c2c(Cl)cccc2Cl)c1C(=O)Nc1ccc(N(C)C)cc1 | 12.1% |
| NS(=O)(=O)c1ccc(-c2ccc(/C=C3\Sc4ccccc4C3=O)o2)cc1 | -71.8% |
| CN(C)c1ccc(NC(=O)c2ccc(Br)cc2)cc1 | 48.8% |
| CCOC(=O)C1=C(O)/C(=C/c2ccc(N(C)C)cc2)SC1=Nc1ccc(OC)cc1 | 3.8% |
| CC(=O)Oc1ccc(C(=O)N2c3ccccc3Sc3ccccc32)cc1 | -7.2% |
| COc1c(Br)cc(Br)cc1/C=c1\sc2nc3ccccc3n2c1=O | 21.9% |
| O=C(/C=C/c1ccc(-c2ccccc2[N+](=O)[O-])o1)Nc1ccc(NC(=O)c2ccco2)cc1 | -0.2% |
| CCCCOC(=O)c1cccc(NC(=O)c2ccc(OC)cc2)c1 | -3.1% |
| COC(=O)c1ccc(C(=O)OC)c(NC(=O)COc2cccc(Cl)c2)c1 | 1.2% |
| COc1cccc(C2NC(=S)NC(C)=C2C(=O)Nc2cccc(Cl)c2)c1 (configuration not stated) | -14% |

| Compound | displacement |
| --- | --- |
| Cn1c(=O)cc2c3c(c(N)ccc31)C(=O)c1ccccc1-2 | 139% |
| COC(C(=O)N1CCCCCC1)(c1ccccc1)c1ccccc1 | 16.8% |
| CC(=O)NCCN=Cc1cc2n(c1O)-c1ccccc1C2=O | 167% |
| CCN1C(=O)/C(=C\c2cccc(OCc3cccc4ccccc34)c2)SC1=S | 4.6% |
| Cc1[nH]n(-c2ccc([N+](=O)[O-])cc2)c(=O)c1C=NC1CCCCC1 | -1.9% |
| O=C1C(=Cc2ccc(Sc3ccccc3)o2)C(=O)c2ccccc21 | 163% |
| CCOc1ccc(C(=O)Nc2cccc(-c3nc4cc(C)ccc4o3)c2C)cc1 | 17.4% |
| CC(NC(=O)COc1ccc(/C=N/NS(=O)(=O)c2ccccc2)cc1)c1ccccc1 (configuration not stated) | 4% |
| CC(=O)NC1=NC(=O)/C(=C\c2ccccc2Cl)S1 | 14% |
| CCOC(=O)c1c(-c2ccccc2)csc1NC(=O)c1ccc(C)cc1 | -5.7% |
| Cc1ccc(NC(=S)NN2CCN(C)CC2)cc1 | 5.2% |
| COc1ccccc1NS(=O)(=O)c1cccc2c1C(=O)c1ccccc1C2=O | 3% |
| COc1ccc(CN=Cc2c(O)n(-c3ccc(OC)cc3)c(=O)[nH]c2=O)cc1 | -3.4% |
| CCOc1ccc2noc3c2c1C(=O)c1ccccc1-3 | 123% |
| COC(=O)c1ccc(-n2c(C)cc(/C=C3\SC(NC(C)=O)=NC3=O)c2C)cc1 | 114% |
| CC(=NCc1ccccc1)c1c(C)[nH]n(-c2nc3ccccc3s2)c1=O | 12.2% |
| O=C(NNC(=O)c1cc([N+](=O)[O-])ccc1Cl)c1ccc([N+](=O)[O-])cc1 | -4.8% |
| COc1cc(/C=c2\sc3nc4ccccc4n3c2=O)cc(I)c1OCCOc1cccc(C)c1 | 10.9% |
| COc1cc([N+](=O)[O-])ccc1-c1ccc(/C=C2\C(=O)NC(=O)N(c3ccc(Cl)cc3)C2=O)o1 | 14% |
| COc1ccc(-c2cc(-c3ccc(Br)cc3)nc(N)c2C#N)cc1 | 70.6% |
| Cc1ccc(Nc2ccc([N+](=O)[O-])c3nonc23)cc1 | -2.1% |
| CCc1nn2c(N)c(C=C3C=CC(=O)C=C3)c(=O)nc2s1 | 1.9% |

| Compound | displacement |
| --- | --- |
| CCOc1ccc(/C=C2\C(=O)C(C(=O)OC)=C(C)N2c2ccc(F)cc2)cc1 | -6.6% |
| O=C(COc1ccc2ccccc2c1)NCC1CCCO1 (configuration not stated) | 12.6% |
| CSc1ccccc1NC(=O)CSc1nc2ccccc2o1 | 18.9% |
| COc1ccc(NC(=O)C2=C(C)NC(=O)NC2c2cccc(Cl)c2)cc1 (configuration not stated) | 83.7% |
| O=C(N/N=C/c1cc(Cl)ccc1OCc1c(F)cccc1Cl)c1cccnc1 | -2% |
| O=C(COc1ccc(C=C2C(=O)NC(=O)NC2=O)cc1)NCCc1ccccc1 | 82.5% |
| COc1ccc(C(=O)/C=C/c2ccc(-c3ccc([N+](=O)[O-])cc3)o2)cc1 | 133% |
| O=c1nc(/C=C/c2ccc(-c3ccc([N+](=O)[O-])cc3Cl)o2)cc(C(F)(F)F)[nH]1 | 11.9% |
| CC1=NN(c2ccc(S(N)(=O)=O)cc2)C(=O)/C1=C\c1ccc(-c2ccc(C)c(Cl)c2)o1 | 4% |
| Cc1cc(C)n(C2CC(=O)N(c3ccccc3)C2=O)n1 (configuration not stated) | 0.8% |
| CC(=O)c1ccc(NC(=O)C2CC(=O)N(C3CCCCC3)C2)cc1 (configuration not stated) | 11.1% |
| COc1ccccc1C(=O)N1CCN(c2nc3ccc([N+](=O)[O-])cc3s2)CC1 | -14% |
| CC(C)CNC(=O)c1cccc(NC(=O)CN2C(=O)c3ccccc3C2=O)c1 | 13.8% |
| Cc1ccc2c(c1)NC(c1ccc(C)o1)C1=C(CC(C)(C)CC1=O)N2 (configuration not stated) | 88.5% |
| NC(=O)COc1ccc(/C=N/NS(=O)(=O)c2ccccc2)cc1 | 0.2% |
| COc1ccc(/C(O)=C/c2nc3ccccc3[nH]c2=O)cc1 | 6.8% |
| COCCOC(=O)c1c(C)oc2ccc(OCc3c(F)c(F)c(F)c(F)c3F)cc12 | 10.8% |
| CCOC(=O)c1c(NC(=O)Cc2ccc(Cl)cc2)sc(C(=O)Nc2ccc(OC)cc2OC)c1C | 18.5% |
| Cc1cc(C)c2c(N)c(C(=O)c3ccc(Br)cc3)sc2n1 | -7.3% |
